Sampled rows, rich in hits. Any-hit rate of the full collection: about 7.4%.
p53 reactivator – qHTS assay for re-activators of p53 using a Luc reporter | H1299 p53-A138V BP100-luciferase reporter, luminescence, 24 h | Potency, µM (titrated, usually from 92.2 µM), for inactives: at the top dose activity change, positive = activation, hits mostly activators | hit rate 0.063% among 320,000 | AID 504706, 2011; note: % of control where 0% means no effect; nearly all actives have a fitted effect of over 45% in size
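p53-null H1299 cells stably carrying temperature-sensitive p53-A138V and a BP100-luciferase reporter were pinned with compounds (4-point, 1:5 series) and held 24 hrs at 37 deg C. Luminescence was read 10 min after detection reagent.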
ELG1 genotoxic – qHTS screen for small molecules that induce genotoxicity in human embryonic kidney (HEK293T) cells expressing luciferase-tagged ELG1; Potency, µM (doses to about 46 µM), for the others: at the top dose activity change, positive = activation, most hits filed as activators; HEK293T ELG1-luciferase reporter, luminescence, 16 h; hit rate 1.3% among 330,000; note: % of control where 0% means no effect; nearly all actives have a fitted effect of over 60% in size
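Luminescence read-out: rising ELG1-luciferase signal, reflecting elevated ELG1 protein under genetic stress, flags genotoxic compounds. Cells were treated for 16 hr at 37 °C before ONE-Glo detection.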
FLuc counter – qHTS profiling assay for firefly luciferase inhibitor/activator using purifed enzyme and Km concentrations of substrates (counterscreen for miR-21 project); Luciferin 4-monooxygenase (Photinus pyralis), P08659; purified FLuc, Km substrates, luminescence inhibition; Potency, µM (doses to about 57.5 µM), for inactives: top-dose activity change, negative = inhibition, hits mostly inhibitors; hit rate 6.9% among 360,000; AID 588342, 2011;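 note: plate controls were vehicle for no effect and reference inhibitor for full effect; nearly all actives have a fitted effect of over 55% in size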
Target sequence (P08659 whole entry, looked up): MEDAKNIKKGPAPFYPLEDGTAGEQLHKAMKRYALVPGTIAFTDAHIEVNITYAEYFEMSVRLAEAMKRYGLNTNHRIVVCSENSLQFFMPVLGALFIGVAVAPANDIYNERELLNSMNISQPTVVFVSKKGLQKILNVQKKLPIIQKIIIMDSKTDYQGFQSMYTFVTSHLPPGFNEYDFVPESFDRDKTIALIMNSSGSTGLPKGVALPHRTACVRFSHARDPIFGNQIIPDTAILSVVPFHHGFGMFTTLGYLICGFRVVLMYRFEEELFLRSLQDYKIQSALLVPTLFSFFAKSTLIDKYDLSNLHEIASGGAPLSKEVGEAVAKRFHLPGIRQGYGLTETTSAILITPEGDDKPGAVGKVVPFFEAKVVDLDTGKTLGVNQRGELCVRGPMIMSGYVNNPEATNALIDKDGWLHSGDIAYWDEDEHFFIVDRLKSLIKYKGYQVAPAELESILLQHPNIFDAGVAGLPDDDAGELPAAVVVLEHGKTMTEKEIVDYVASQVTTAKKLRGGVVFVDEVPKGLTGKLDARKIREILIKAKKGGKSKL
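Purified P. pyralis luciferase, 10 nM final, with Km-level 10 uM D-luciferin and 10 uM ATP in 50 mM Tris acetate pH 7.5, 10 mM Mg acetate, 0.01% Tween-20, 0.05% BSA; 6-point qHTS titration about 60 µM downward; luminescence read.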
SMN2 splice up – qHTS Assay for Enhancers of SMN2 Splice Variant Expression | HEK293 SMN2-luciferase splicing reporter, luminescence, 30-36 h | AID 1458, 2008 | Potency, µM (doses to about 46.1 µM), inactives show at the top dose activity change, positive = activation, hits mostly activators | hit rate 2.8% among 210,000; note: % of control where 0% means no effect; nearly all actives have a fitted effect of over 55% in size
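HEK293 cells carry an SMN2 […]–luciferase reporter in which exon 7 inclusion puts luciferase in frame. Cells were plated 10-12 h before compound addition, then incubated 30-36 h at 37C. ONE-Glo luminescence was read; sodium butyrate at 4.5 mM final served as control.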
NPC1 promoter act – qHTS Assay for NPC1 Promoter Activators; Huh7 NPC1 promoter luciferase reporter, 24 h; Potency, µM (doses to about 9.22 µM), inactives show top-dose activation, actives largely listed as activators; hit rate 2.4% among 320,000; note: % of control where 0% means no effect; nearly all actives have a fitted effect of over 60% in size
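Stably transfected Huh7 (NPC1 promoter→luciferase), 1500 cells/well in Opti-MEM + 10% FBS, 2 h settle, then compound 24 h at 37 °C. Luminescence after 10 min with Amplite reagent.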
Rab9 prom act – qHTS Assay for Rab9 Promoter Activators | AID 485297, 2010 | hit rate 2.8% among 320,000 | Huh7 Rab9 promoter-luciferase reporter, luminescence, 24 h | Potency, µM (series often up to 9.22 µM), for the others: at the highest dose activation, negative = inhibition, most hits filed as activators; note: % of control where 0% means no effect; nearly all actives have a fitted effect of over 60% in size
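Huh7 cells stably carrying a Rab9 promoter-luciferase reporter, 1500 cells per well in OP-MEM I with 10% FBS, treated with compound 24 hours at 37C. Luciferase activity read by luminescence after 10 minutes with Amplite reagent.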
The depositor's hits bear a star; ? = inconclusive; . = no result given; [ ] = dose if it differs, or a comment. Calls come from the whole dose curve; as a rule, active = well fitted curve in the direction sought with a large enough effect; inconclusive = small, poorly fitted or top-dose-only effect, or another doubt; inactive = no such curve, though single readings can be large; an effect the other way counts as inactive or inconclusive. Potency is the fitted concentration of half-maximal effect.

SMILES	p53 reactivator	ELG1 genotoxic	FLuc counter	SMN2 splice up	NPC1 promoter act	Rab9 prom act
Brc1ccc(CSc2nnc(-c3ccco3)o2)cc1	?	18%	?	13µM*	-1%	8%
CCCn1c(C)cc(/C=C(\C#N)C(=O)OCC(=O)Nc2cccc(OC)c2)c1C	-1%	-1%	?	-12%	-6%	-7%
CC(C)Cc1nnc(NC(=O)c2ccc3c(c2)OCCO3)s1	.	?	1.9µM*	.	2µM*	0.63µM*
O=S(=O)(Nn1c(O)c(C=C2N=c3ccccc3=N2)sc1=S)c1ccccc1	13%	-5%	15µM*	.	-2%	1%
COc1ccc(CCNC(=O)c2coc(=O)c(Br)c2)cc1	-16%	18µM*	0%	.	9%	9%
Oc1c(Br)cc(C=Nc2ccc3nc(-c4ccccc4)[nH]c3c2)c(O)c1Br	20%	1%	11µM*	.	?	2.8µM*
O=C(NC(=S)Nc1nc2ccccc2s1)c1ccco1	?	?	1.5µM*	11µM*	?	?
CC(C)NC(=O)CSc1nc(-c2ccccc2)cs1	22%	17%	19µM*	?	?	2.5µM*
Cc1ccc(/C=C(\C#N)C(=O)Nc2cccc(Cl)c2)o1	.	.	-14%	?	.	.
Cc1csc2nc(NC(=O)c3ccccc3)sc(=O)c12	9%	?	4.3µM*	.	0%	18%
CC(C)(C)c1ccc(C(=O)NC2=NC(c3cccc(F)c3)CC(=O)N2)cc1 (stereo not given)	.	.	2%	18%	.	.
COc1ccc(Cc2nc(-c3ccncc3)no2)cc1	8%	8%	?	.	2%	-14%
N#Cc1ccccc1OCC(=O)Nc1ccc2c(c1)OCCCO2	?	26%	17µM*	.	2.2µM*	3.2µM*
N/C(=N\OC(=O)C1CCCCC1)c1ccc(Br)cc1	?	?	9.5µM*	.	19%	?
CS/C(N)=N/N=C/c1c(O)ccc2ccccc12	12%	?	3µM*	.	-1%	?
COc1ccc(OCCN2C(=O)c3ccccc3C2=O)c([N+](=O)[O-])c1	14%	?	27µM*	.	28%	?
O=C(OCc1ccccc1Cl)c1ccc(-c2nnn(Cc3ccccc3)n2)cc1	.	.	-6%	2%	.	.
CC(/C=N/Nc1nnc(C)c(=O)[nH]1)=C\c1ccccc1	10%	15%	12µM*	?	?	?
Cc1ccc(NC(=O)CSCC(=O)NCc2ccco2)cc1	3%	0%	1%	.	-8%	-4%
CCC(=O)NCc1csc(-c2cccs2)n1	1%	10%	-8%	.	20%	?
C/C(=N\NC(=O)c1cc(C)oc1C)c1ccc2c(c1)OCO2	9%	11%	?	12%	18%	?
COc1ccc(-c2cccc(NC(=O)c3ccc4c(c3)OCO4)c2)nn1	-10%	-17%	15µM*	.	3%	-8%
CNc1ccc(-c2nc(-c3ccncc3)no2)cc1[N+](=O)[O-]	.	.	-3%	.	.	.
CN(c1ccc(C(=O)N2CCN(Cc3ccccc3)CC2)cc1)S(=O)(=O)c1ccc(Cl)cc1	-11%	-16%	4%	.	1%	-2%
O=Cc1c[nH]c2cccc(OCc3ccccc3)c12	?	11%	11µM*	.	17%	30%
Cc1nc(Nc2ccc(Cl)cc2Cl)sc1C(=O)Nc1ccccc1	?	-1%	17µM*	-12%	-2%	4%
Cc1cccc(NC(=S)Nc2ccccn2)c1	23%	12%	?	.	22%	?
O=C(Nc1ccc2c(c1)CN(Cc1ccc(CO)o1)CC2)c1ccc(C(F)(F)F)cc1	?	17%	11µM*	.	2%	-7%
